# Test results from PubChem BioAssay (NCI).
# The panel holds about 79,000 compounds, 15% with a hit somewhere; the sample as a whole holds those more often. Values without a mark were called inactive. Calls of active or inactive are those of the source. Rule as the data show it: active = growth inhibition above about 70%; inactive = the rest.
# Assays:
# [1] = NCI Yeast Anticancer Drug Screen. Data for the rad50 strain (AID 155);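 also: 0% = growth of vehicle-only cultures of the same strain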; details: S. cerevisiae rad50 strain growth inhibition, stronger effect = higher value
# Summary of the method: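 Genetically altered yeast (DNA repair pathway); compound treatment; growth inhibition vs vehicle ctrl.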
# [2] = NCI Yeast Anticancer Drug Screen. Data for the mec2-1 strain (AID 157); details: S. cerevisiae mec2-1 strain, stronger effect = higher value
# Summary of the method: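 Readout is yeast growth inhibition, normalised to vehicle-treated controls, in the mec2-1 strain exposed to compound.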
# [3] = NCI Yeast Anticancer Drug Screen. Data for the sgs1 mgt1 strain (AID 161);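 also: 0% = growth of cultures given vehicle only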; details: S. cerevisiae sgs1 mgt1 strain, stronger effect = higher value
# Summary of the method: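 This yeast growth screen uses a strain with defined DNA-repair lesions; compound-treated growth is compared with vehicle-treated growth.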
# [4] = NCI Yeast Anticancer Drug Screen. Data for the cln2 rad14 strain (AID 165);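 also: 0% = growth equal to vehicle treated cultures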; details: S. cerevisiae cln2 rad14 strain, stronger effect = higher value
# Summary of the method: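 Relative to vehicle controls, growth inhibition of compound-treated cln2 rad14 yeast was recorded.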
# [5] = NCI Yeast Anticancer Drug Screen. Data for the bub3 strain (AID 167); details: S. cerevisiae bub3 mutant strain, stronger effect = higher value
# Summary of the method: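 Yeast carrying a defined mutation is treated with each compound, and growth is compared with that of vehicle-exposed cells to give inhibition.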
# [6] = NCI Yeast Anticancer Drug Screen. Data for the mlh1 rad18 strain (AID 175); details: S. cerevisiae mlh1 rad18 strain growth inhibition, stronger effect = higher value
# Summary of the method: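 Test agents were incubated with a yeast strain of defined genotype (DNA damage repair defect). Inhibition of growth was derived by comparison with vehicle-exposed cultures.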
# [7] = at 5.0 µM (retest, dose inferred, filed as 0.5)
# [8] = at 50.0 µM (retest, dose inferred, filed as 5.0)
SMILES,"growth inhibition [1, 7]","growth inhibition [1, 8]",growth inhibition ([1]; at 50.0 µM),"growth inhibition [2, 7]","growth inhibition [2, 8]",growth inhibition ([2]; at 50.0 µM),"growth inhibition [3, 7]","growth inhibition [3, 8]",growth inhibition ([3]; at 50.0 µM),"growth inhibition [4, 7] [%]","growth inhibition [4, 8]",growth inhibition ([4]; at 50.0 µM),"growth inhibition [5, 7] [%]","growth inhibition [5, 8]",growth inhibition ([5]; at 50.0 µM),"growth inhibition [6, 7]","growth inhibition [6, 8]",growth inhibition ([6]; at 50.0 µM)
O=C1C(=O)C(Cl)=C(Cl)C(Cl)=C1Cl,-3%,97% (active),99.3% (active),7%,99% (active),99.7% (active),1%,95% (active),99.5% (active),-12,98% (active),98.5% (active),-25,97% (active),99.3% (active),-7%,98% (active),99.1% (active)
CCc1c(C)[nH]c2c([N+](=O)[O-])cccc12,5%,29%,95.2% (active),8%,-14%,94.5% (active),-3%,-1%,95.2% (active),-6,-2%,94.5% (active),-13,3%,96% (active),1%,27%,94.8% (active)
O=[N+]([O-])CC(O)c1ccccc1Cl (configuration not stated),90% (active),98% (active),99.3% (active),5%,99% (active),99.7% (active),-15%,99% (active),99.5% (active),-4,98% (active),98.7% (active),16,98% (active),99.4% (active),30%,99% (active),99.2% (active)
NNc1ccccc1F,-34%,96% (active),99.2% (active),-32%,97% (active),99.7% (active),-42%,92% (active),97.8% (active),-41,65%,98% (active),-45,44%,99.2% (active),-58%,95% (active),98.9% (active)
O=C(O)CNc1ccc2c(c1)Cc1cc(Br)ccc1-2,19%,88% (active),97.2% (active),-1%,87% (active),96.2% (active),55%,98% (active),97.9% (active),-3,59%,88.9% (active),-1,85% (active),96.5% (active),45%,96% (active),97.7% (active)
CCCC(=O)NCCNC(=O)CCC,-154%,-159%,4.35%,-48%,-54%,7.75%,-61%,-62%,1.75%,-50,-62%,45.8%,-69,-82%,-3.15%,-139%,-117%,10.1%
CC(=O)NC1=C(Sc2ccc(C)cc2)C(=O)c2ccccc2C1=O,63%,98% (active),54.4%,96% (active),99% (active),10.1%,72% (active),95% (active),29.8%,35,97% (active),-32.6%,67,98% (active),42%,99% (active),99% (active),23.1%
CC#CC(=O)Nc1ccccc1CC(c1c[nH]c2ccccc12)c1c[nH]c2ccccc12,50%,50%,75.4% (active),31%,31%,55.1%,40%,40%,67.5%,19,19%,67.7%,32,32%,60.8%,35%,35%,53.8%
CCCCC(Cc1ccccc1)(C(=O)O)c1ccccc1 (configuration not stated),11%,98% (active),99% (active),18%,98% (active),98.2% (active),16%,99% (active),98.9% (active),31,99% (active),98% (active),3,97% (active),96% (active),14%,99% (active),98.8% (active)
Oc1c(Br)cc(Cl)cc1Br,-4%,98% (active),93.5% (active),5%,99% (active),98% (active),4%,99% (active),86.5% (active),-11,98% (active),90.5% (active),-6,97% (active),96% (active),3%,96% (active),97.5% (active)
CO[C@H]1CC[C@@]2(C)C(=CC[C@H]3[C@@H]4C[C@H](OC(C)=O)C[C@@]4(C)CC[C@@H]32)C1,4%,43%,26.4%,2%,26%,17.8%,1%,24%,38.3%,2,28%,86.7% (active),1,19%,13.3%,0%,23%,34.9%
C/C(=N/Nc1ccc([N+](=O)[O-])cc1[N+](=O)[O-])C(=O)O,11%,69%,95.3% (active),2%,63%,59.8%,-1%,76% (active),97.5% (active),-1,21%,13.2%,-1,72% (active),98.5% (active),-2%,91% (active),96.8% (active)
CC(=O)OC1=C(CC(C)C)C(=O)c2ccccc2C1=O,7%,67%,69.2%,8%,70% (active),59.2%,7%,88% (active),78.6% (active),1,55%,51%,6,78% (active),56.6%,20%,85% (active),73.5% (active)
CC(=O)NNc1nc(C)c(C(=O)NNC(=O)C(=O)Nc2ccc(Cl)c([N+](=O)[O-])c2)s1,34%,34%,70.6% (active),19%,19%,20.9%,32%,32%,69.2%,18,18%,51.6%,19,19%,55.9%,20%,20%,50.4%
CCC(C)(C)c1ccc(OCCO)c([N+](=O)[O-])c1,10%,70% (active),77.3% (active),8%,71% (active),0.1%,15%,92% (active),74% (active),13,64%,25.9%,19,88% (active),72.4% (active),29%,90% (active),56.9%
COc1ccc(/C(=N\Nc2ccc(Br)cc2)c2ccccc2/C(=N/Nc2ccc(Br)cc2)c2ccccc2OC)cc1,1%,-3%,96% (active),-13%,11%,76.3% (active),5%,18%,97.2% (active),2,11%,54.6%,-7,20%,93.5% (active),11%,33%,96.3% (active)
c1ccc2c(B(c3cccc4ccccc34)c3cccc4ccccc34)cccc2c1,0%,98% (active),99.1% (active),14%,99% (active),98.9% (active),-20%,99% (active),98.7% (active),3,98% (active),98.7% (active),-4,99% (active),98.8% (active),0%,98% (active),97.4% (active)
CC(C)C(=O)/C=C/c1ccc(Cl)cc1Cl,-8%,46%,69.8%,-10%,48%,71.8% (active),-16%,31%,69.6%,12,36%,52.5%,-32,54%,69.4%,-5%,48%,40.3%
CCCCCCCCCCCCCCOCCS(=O)(=O)O,18%,83% (active),70.8% (active),-9%,69%,52.4%,16%,80% (active),78.8% (active),-12,61%,38.4%,6,85% (active),29.8%,7%,83% (active),79.4% (active)
